IMPase Li inh – qHTS Assay for Identifying the Cell-Membrane Permeable IMPase Inhibitors: Potentiation with Lithium; CHO-M1 cells, IP1 TR-FRET (IP-One), carbachol + lithium; Potency, µM (highest dose often 59.4 µM), actives largely listed as inhibitors; 210,000 tested, 0.35% active; AID 1457, 2008; active = well fitted curve in the direction sought with a large enough effect; inconclusive = small, poorly fitted or top-dose-only effect, or another doubt; inactive = no such curve, though single readings can be large; an effect the other way counts as inactive or inconclusive;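 note: IP1 builds up when IMPase is blocked and the TR-FRET signal falls; nearly all actives have a fitted effect of over 50% in size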
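Steps: plate 2000 CHO-M1 cells per well and culture 16–30 h; add compound and lithium; incubate 30 min, 37C; add d2-IP1 tracer and Eu cryptate anti-IP1 antibody in lysis buffer; read after 10 min at room temperature.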
NPSR antag – qHTS Assay for Antagonists of the Neuropeptide S Receptor: cAMP Signal Transduction | AID 1461, 2008 | Potency, µM (top dose mostly 38.3 µM), most hits filed as inhibitors | CHO-NPSR cells, cAMP TR-FRET, antagonist mode | 220,000 tested, 1% active; active = well fitted curve in the direction sought with a large enough effect; inconclusive = small, poorly fitted or top-dose-only effect, or another doubt; inactive = no such curve, though single readings can be large; an effect the other way counts as inactive or inconclusive; note: nearly all actives have a fitted effect of over 50% in size
Target sequence (Q6W5P4 whole entry, looked up): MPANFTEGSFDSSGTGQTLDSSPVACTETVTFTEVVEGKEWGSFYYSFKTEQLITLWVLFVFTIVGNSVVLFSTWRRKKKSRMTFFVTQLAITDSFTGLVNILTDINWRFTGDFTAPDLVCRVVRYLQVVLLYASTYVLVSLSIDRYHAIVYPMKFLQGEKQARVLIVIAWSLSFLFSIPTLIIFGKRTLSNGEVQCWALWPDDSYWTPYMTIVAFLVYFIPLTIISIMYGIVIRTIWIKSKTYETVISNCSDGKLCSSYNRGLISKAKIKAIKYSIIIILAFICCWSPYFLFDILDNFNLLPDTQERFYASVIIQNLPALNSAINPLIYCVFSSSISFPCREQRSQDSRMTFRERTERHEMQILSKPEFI
ALDH1A1 inh – qHTS Assay for Inhibitors of Aldehyde Dehydrogenase 1 (ALDH1A1) | 220,000 tested, 7.3% active | Potency, µM (doses to about 75.3 µM), usual class: inhibitors | AID 1030, 2008 | Aldehyde dehydrogenase 1A1 (Homo sapiens), P00352 | Purified ALDH1A1, NADH fluorescence, propionaldehyde substrate
PNC inhibitor – High Content Assay for Compounds that inhibit the Assembly of the Perinucleolar Compartment | PC3M PTB-GFP, PNC prevalence imaging, 16 h; hits give low values | 140,000 tested, 3.1% active | activity change (PNC), negative = inhibition, % at 10 µM;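 active = readout at or below -70, meaning at least 70% loss of cells showing the perinucleolar compartment, a nuclear body marking cancer cells; inconclusive = readout between -30 and a set limit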
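Read-out is percentage of cells bearing a perinucleolar compartment, from automated 20x imaging of fixed, Hoechst-stained PC3M PTB-GFP cells. Cells were seeded 4 h, then exposed 16 h to compound (23 nl of library stock) in duplicate plates.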
IMPase cell inh – qHTS Assay for Identifying the Cell-Membrane Permeable IMPase Inhibitors | CHO-M1 cells, IP1 accumulation, HTRF TR-FRET ratio | inhibition (IP1 accumulation), % at 46.1 µM | 120,000 tested, under 10 active | AID 901, 2007; active = well fitted curve in the direction sought with a large enough effect in the signal ratio, not every such curve was filed as active; inconclusive = small, poorly fitted or top-dose-only effect, or a change in a side signal; inactive = no such curve, though single readings can be large or run the other way; the % refers to the signal ratio;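 note: cells stimulated with carbachol in lithium chloride buffer; higher means more IMPase inhibition seen as more IP1 and lower FRET ratio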
Target sequence (P97697 whole entry, looked up): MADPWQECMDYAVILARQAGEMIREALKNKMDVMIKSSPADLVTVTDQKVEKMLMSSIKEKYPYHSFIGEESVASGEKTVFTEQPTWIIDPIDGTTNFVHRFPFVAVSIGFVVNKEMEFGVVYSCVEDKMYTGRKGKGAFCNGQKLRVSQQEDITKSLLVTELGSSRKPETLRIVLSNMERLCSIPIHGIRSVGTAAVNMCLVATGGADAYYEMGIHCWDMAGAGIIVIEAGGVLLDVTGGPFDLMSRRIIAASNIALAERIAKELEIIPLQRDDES
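Seeded CHO-M1 cells were dosed with compound at up to 46 uM, stimulated with carbachol for 30 min, then lysed in IP-One detection reagents. Higher IP1 lowers the TR-FRET signal.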
HPGD block – qHTS Assay for Inhibitors of HPGD (15-Hydroxyprostaglandin Dehydrogenase); Potency, µM, most hits filed as inhibitors; 15-hydroxyprostaglandin dehydrogenase [NAD(+)] (Homo sapiens), P15428; purified HPGD, NADH fluorescence kinetic, PGE2 substrate; 150,000 tested, 4.3% active
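20 nM HPGD preincubated 15 min at room temperature with compound in 50 mM Tris-HCl pH 8, 0.01% Tween 20. Started with 1 mM NAD+ and 30 uM prostaglandin E2; NADH fluorescence (360/450 nm) read 5 times over 30-s intervals, last minus first.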
A number is an active result; n = inactive; u = inconclusive; x = no result shown; ! = not active in a repeat; [ ] = dose if it differs, or a comment. In the library only some 11% were active in any assay of this set; here they are far more common. Unless noted, calls come from the whole dose curve; as a rule, active = well fitted inhibition curve with a large enough effect (not every such curve was filed as active); inconclusive = small, poorly fitted or top-dose-only effect, or another doubt; inactive = no such curve, though single readings can be large or run the other way.

SMILES	IMPase Li inh	NPSR antag	ALDH1A1 inh	PNC inhibitor	IMPase cell inh	HPGD block
C=CCn1c(O)c(C(CC)=NCCC2=CCCCC2)c(=O)[nH]c1=O	n	n	u	n	u	n
CN1C(=O)/C(=C\c2ccc(N3CCCCC3)o2)C(=O)NC1=S	n	n	u	u	n	n
CC1O[C@@H](OC2CC[C@@]3(C=O)C4CC[C@]5(C)C(C6=CC(=O)OC6)CC[C@@]5(O)C4CC[C@]3(O)C2)C(O)C(O)C1O (stereo partly specified)	n	x	n	x	x	n
COc1cc2c(cc1OC)-c1c(OC)c(OC)c(C=O)c3c1[C@H](C2)N(C)CC3	n	x	u	x	n	u
CCOP(=O)(OCC)C(O)c1ccccc1 (stereo unspecified)	x	n	x	x	x	x
COc1ccc(Cc2nccc3cc(OC)c(OC)cc23)cc1OC	n	u	n	n	n	14µM!
COc1ccccc1OCC#CCN1CCCC1	n	n	n	x	x	x
CCN(CC)CCCN=Cc1c(O)n(CCc2ccc(OC)c(OC)c2)c(=O)[nH]c1=O	n	n	n	n	n	n
CCC(=Nc1ccc(OC)cc1OC)c1c(O)n(C2CCCCC2)c(=O)[nH]c1=O	n	u	u	n	n	28µM
O=c1[nH]c(=O)n(-c2ccc(Cl)cc2)c(O)c1C=Nc1ccc(S(=O)(=O)Nc2nccs2)cc1	n	n	u	u	x	22µM
CCN(CC)P(=O)(c1nccn1C)N(CC)CC	n	n	n	x	x	x
CCCC(C)n1[nH]c(=O)c2c1NC(=O)CSC2c1ccccc1 (stereo unspecified)	x	n	x	x	x	x
O=C1/C(=C\c2cc3c(cc2Cl)OCO3)N2CCC1CC2	n	n	n	n	x	28.2µM
O=C(O)c1ccc(Cl)nc1	n	n	n	n	x	n
COc1ccc(C(C)=O)cc1COc1ncnc2ccccc12	n	n	1.8µM	x	x	x
Oc1cc2c(cc1O)[C@H]1c3ccccc3CNC1CC2 (stereo partly specified)	n	n	u	x	x	6.31µM
C=CCN1C(=O)NC(=O)/C(=C/C=C/c2ccccc2)C1=O	n	n	14µM	x	x	x
CN1C(=O)/C(=C\c2ccc(N3CCCCCC3)cc2)C(=O)NC1=S	x	n	0.071µM	x	x	x
C=CCCl	n	x	n	x	x	n
Cc1ccc(Cn2ccc(NC(=O)c3cc(-c4ccco4)on3)n2)cc1	n	n	18µM	u	u	n
Cc1ccc2c(c1)CC1(CN2C)C(=O)NC(=O)N(CCC2=CCCCC2)C1=O (stereo unspecified)	x	n	3.5µM	n	n	x
O=C(Cc1ccccc1)Oc1cccc(N2C(=O)CCC2=O)c1	n	n	n	-100	n	n
O=C(c1ccc2c(c1)ncn2C1CCCCC1)N1CCC2(CC1)OCCO2	n	n	n	n	n	7.9µM
NC1=C(Br)C(=O)c2ccccc2C1=O	x	n	u	x	x	x
O=C(c1c[nH]c(C(=O)C(Cl)(Cl)Cl)c1)c1ccccc1Cl	n	n	u	n	n	14µM
SMILES	IMPase Li inh	NPSR antag	ALDH1A1 inh	PNC inhibitor	IMPase cell inh	HPGD block
O=P1(Oc2ccccc2)OCCCS1 (stereo unspecified)	x	n	n	x	x	x
COc1cc(/C=C2\C(=O)NC(=O)N(c3ccccc3)C2=O)c([N+](=O)[O-])cc1OC	n	n	u	x	x	x
COc1cc([C@@H](O)CN)ccc1O	x	x	x	x	n	x
CCC1CN(C)CCC1(OC(C)=O)c1ccccc1 (stereo unspecified)	n	u	n	n	n	n
CCCn1c(=O)c2[nH]c(C3CCCC3)nc2n(CCCOC(=O)c2ccc(S(=O)(=O)F)cc2)c1=O	n	u	11.2µM	x	n	n
COC(=O)[C@H]1C(=O)c2ccccc2O[C@@](C(=O)OC)(c2ccccc2)[C@@H]1c1ccccc1	x	x	n[13.5 µM]	x	x	x
CN1CC[C@@]2(C)c3cc(O)ccc3N(C)[C@@H]12	n	x	n	x	n	n
COc1cc(/C=C2\C(=O)NC(=O)N(c3ccccc3)C2=O)cc(OC)c1O	n	n	u	n	u	32µM
Cc1ccc2c(c1)=C/C(=C\c1c(O)[nH]c(=S)[nH]c1=O)C(=O)N=2	n	n	3.55µM	u	n	n
COC(=O)CC1=C(C(=O)OC)C2(C(=O)Nc3c(C)cccc32)C(C#N)=C(N)O1 (stereo unspecified)	n	n	10µM	n	n	n
COc1ccccc1-n1c(-c2cccs2)nc2ccccc2c1=O	n	n	n	x	x	x
CN1C(=O)C(Cc2ccc3c(c2)OCO3)C(=O)N(C)C1=O	n	n	24µM	n	n	n
CCOC(=O)C1=C(N)Oc2ccccc2C12C(=O)N(CC(=O)OC)C(CC(=O)OC)=C2C(=O)OC (stereo unspecified)	n	n	1.26µM	n	n	n
CC(C)(OO)c1ccccc1	n	x	u	x	x	n
C=CCN1C(=O)/C(=C\c2ccc(N3CCOCC3)o2)C(=O)NC1=S	n	n	17.8µM	n	x	n
Nc1c(C(=O)NC2CCCC2)c2nc3ccccc3nc2n1CC1CCCO1 (stereo unspecified)	x	13µM	n	u	n	x
COC(=O)C1CN(C#N)N(c2ccc(Cl)cc2)C12c1ccccc1-c1ccccc12 (stereo unspecified)	n	7.94µM	n	u	n	14.1µM
CCN(CC)S(=O)(=O)c1ccc(N=Cc2c(O)n(-c3ccccc3)c(=O)[nH]c2=O)cc1	n	n	22µM	u	u	n
COC(=O)C(O)(c1ccc(N(C)C(=O)c2cccs2)cc1)C(F)(F)F (stereo unspecified)	n	n	n	x	x	x
O=C(C1CC(=O)N(C2CCCCCCC2)C1)N1CCC2(CC1)OCCO2 (stereo unspecified)	n	n	25µM	u	n	n
CCOC(=O)C1CCCCC12C(C#N)=C(N)Oc1n[nH]c(C)c12 (stereo unspecified)	n	n	n	n	n	n
CN(C)C(=O)Oc1ccc(Cl)c2ccccc12	n	n	n	u	n	n
C=C(CC1CC(O)[C@]2(C)OC3CC4OC5C[C@]6(C)O[C@]7(C)CCC8OC9C[C@]%10(C)OC%11C(C)=CC(=O)OC%11CC%10OC9C[C@@H](C)C8OC7CC6O[C@]5(C)C/C=C\C4OC3CC2O1)C(=O)O (stereo partly specified)	n	n	3.98µM	x	x	x
CC(C)(C)n1cccc1/C=C1\C(=O)NC(=O)N(c2ccccc2)C1=O	n	n	1.4µM	n	x	n
O=c1[nH]c(=O)n(-c2cccc3ccccc23)c(O)c1/C=N/N1CCCCCC1	x	n	x	x	x	x
CCc1ccc(N2C(=O)NC(=O)/C(=C/c3ccsc3)C2=O)cc1	n	n	n	x	x	x
COP(=S)(OC)SCn1nnc2ccccc2c1=O	n	x	13µM	x	x	28µM
